High-throughput results deposited in PubChem BioAssay by National Center for Advancing Translational Sciences (NCATS).
The sample as a whole holds a higher share of hits than the screen did.
PKM2 inh: qHTS Assay for Inhibitors of Human Muscle isoform 2 Pyruvate Kinase. Pyruvate kinase PKM (Homo sapiens), P14618. purified PKM2, ATP generation, Kinase-Glo luminescence. Potency, µM (titrated, usually from 57.5 µM), hits mostly inhibitors. 260,000 tested, 0.058% active. AID 1634, 2009; note: nearly all actives have a fitted effect of over 60% in size
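Coupled luciferase luminescence (Kinase-Glo) detects ATP generated from 0.1 mM ADP and 0.5 mM PEP in imidazole buffer pH 7.2 with KCl, MgCl2; 1 h at room temperature. Enzyme at intermediate activity; normalized to uninhibited and no-enzyme controls.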
PKM2 inh CRC: Confirmation Concentration-Response Assay for Inhibitors of Human Muscle isoform 2 Pyruvate Kinase. Potency, µM (doses to about 57.5 µM), hits mostly inhibitors. AID 2263, 2010. shares compounds with PKM2 inh. purified hPK-M2, Kinase-Glo ATP luminescence, 1 h. 55 tested, 50% active
PKM2 FLuc cs: Secondary assay for Inhibitors of Human Pyruvate Kinase M2 isoform: FLuc Counterscreen; shares compounds with PKM2 inh; Kinase-Glo firefly luciferase, luminescence, 8 min; Potency, µM (series often up to 57.5 µM), actives largely listed as inhibitors; 55 tested, 30% active
PKM2 inh LDH: Secondary assay for Inhibitors of Human Pyruvate Kinase M2 isoform. purified hPK-M2, LDH-coupled NADH fluorescence kinetic. shares compounds with PKM2 inh. Potency, µM (highest dose often 57.5 µM), most hits filed as inhibitors. 55 tested, under 10 active. AID 2267, 2010
Of the large screens only hits and unclear results are named; the others gave an inactive call (follow-up assays come after a bar, where shown). Calls come from the whole dose curve; as a rule, active = well fitted curve in the direction sought with a large enough effect; inconclusive = small, poorly fitted or top-dose-only effect, or another doubt; inactive = no such curve, though single readings can be large; an effect the other way counts as inactive or inconclusive.

Cc1cnc(NC(=O)C2(c3ccccc3)CC2)s1	none
CN1CCC(N(CCc2ccccc2)C(=O)CCC(=O)O)CC1	none
COc1cc(/C=C2\SC(=O)N(CCNC(=O)c3sc4cc(F)ccc4c3Cl)C2=O)cc(OC)c1OC	none
CC(=O)c1c(C)oc2ccc(N(C(C)=O)S(=O)(=O)c3cccc4cccnc34)cc12	none
COc1ccc([N+](=O)[O-])cc1NC(=O)COC(=O)c1ccc(O)cc1	none
Fc1ccccc1C1CC(c2ccco2)=Nc2ccccc2S1 (stereo not drawn)	none
COc1cc(NC(=O)CSc2nnc3c(n2)[nH]c2ccc(S(=O)(=O)NC(C)C)cc23)cc(OC)c1OC	none
Cc1nc(-c2ccc(S(=O)(=O)NCc3ccccn3)s2)cs1	none
Cc1ccnc(NS(=O)(=O)c2ccc3c(c2)CCO3)c1	none
Cc1ccc(-c2cc(-c3ccc(F)cc3)c(C#N)c(N)n2)o1	none
COc1cccc(NC(=O)CSc2ccc(-c3sc(C)nc3C)nn2)c1	none
O=C1C(c2cc(=O)c3ccccc3[nH]2)=C(O)c2ccccc21	PKM2 inh 11.2µM | PKM2 inh CRC 16.3µM | PKM2 FLuc cs inactive | PKM2 inh LDH inconclusive
O=C(NCc1cccc(C(F)(F)F)c1)N1CCN(S(=O)(=O)c2ccccc2F)CC1	none
CN(CCOC(=O)/C=C/c1ccco1)Cc1ccccc1	none
CC(=O)N1CC=CC1(CC(C)C)C(=O)NCc1ccc(C)o1 (stereo not drawn)	none
O=[N+]([O-])c1ccc(N2CCN(S(=O)(=O)c3ccccc3)CC2)cc1NCc1ccco1	none
N#CCC(=O)Nc1ccc(C(=O)Nc2cccc(S(N)(=O)=O)c2)cc1	none
CCCN(C(=O)c1cc2c(s1)CCC2)c1c(N)n(Cc2ccccc2)c(=O)[nH]c1=O	none
Cn1c(N=Nc2ccccc2)nc2ccccc21	PKM2 inh 5.62µM | PKM2 inh CRC 13µM | PKM2 FLuc cs 5.17µM | PKM2 inh LDH inactive
Cn1c(-c2ccc([N+](=O)[O-])cc2)nc2ccccc21	none
Cc1ccc(CNC(=O)[C@H]2C[C@@H]2[C@H](NP(=O)(c2ccccc2)c2ccccc2)c2ccccc2)o1	none
Cc1ccc(Nc2c(-c3ccc(C)o3)nc3ccccn23)cc1	none (no result: PKM2 inh) | PKM2 inh CRC inactive | PKM2 FLuc cs inactive | PKM2 inh LDH 4.61µM
Cc1ccc2[nH]c(O)c(N=NC(=O)CCc3ccccc3)c2c1Br	none
